# TDP1 inh: TDP1 (human) enzyme inhibition. AID 485290. Q9NUW8. recombinant TDP1, AlphaScreen DNA substrate cleavage. Potency, µM (series often up to 130 µM), for the others: at the top dose activity change, negative = inhibition, usual class: inhibitors. hit rate 0.28% among 350,000; also: nearly all actives have a fitted effect of over 40% in size
#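 AlphaScreen read-out: signal falls as enzyme removes the 3' tyrosine-FITC from a 5'-biotinylated DNA oligo (15 nM, 5 min, RT). Enzyme was E. coli-made recombinant Tdp1 at 1 nM, exposed to compound for 15 min beforehand; beads 10 ug/ml, 10 min.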
# RORgamma inh: ROR gamma (mouse) transcription inhibition; P51450; Potency, µM (highest dose often 53.6 µM), inactives show at the top dose activity change, negative = inhibition, hits mostly inhibitors; Drosophila S2 Gal4-RORgamma UAS-luciferase reporter, 20 h; hit rate 5.4% among 310,000; also: nearly all actives have a fitted effect of over 60% in size
# Target sequence (P51450 whole entry, looked up, the tested form may be a part): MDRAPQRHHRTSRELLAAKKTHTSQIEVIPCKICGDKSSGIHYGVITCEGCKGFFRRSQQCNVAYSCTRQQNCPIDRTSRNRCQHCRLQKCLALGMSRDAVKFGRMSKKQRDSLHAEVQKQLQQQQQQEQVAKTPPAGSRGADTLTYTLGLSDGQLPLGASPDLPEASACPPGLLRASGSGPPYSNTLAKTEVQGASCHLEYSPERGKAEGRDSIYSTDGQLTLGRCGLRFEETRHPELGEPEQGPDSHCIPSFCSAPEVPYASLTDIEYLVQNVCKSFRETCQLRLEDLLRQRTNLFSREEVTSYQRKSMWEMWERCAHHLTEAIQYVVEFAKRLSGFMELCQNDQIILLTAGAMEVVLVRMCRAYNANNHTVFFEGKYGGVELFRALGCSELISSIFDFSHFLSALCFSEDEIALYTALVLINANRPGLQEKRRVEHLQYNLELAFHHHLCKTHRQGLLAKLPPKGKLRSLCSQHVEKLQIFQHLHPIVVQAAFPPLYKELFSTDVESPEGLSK
#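 Compounds are pin-transferred onto Drosophila Schneider cells expressing a copper-inducible Gal4–ROR gamma transactivation domain fusion. After 1 hr, copper sulfate is added to 700 uM final; luciferase is read 20 hr later.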
# TDP1 cell CPT: DT40-hTDP1 cell growth loss with CPT; chicken DT40 Tdp1-/-;hTDP1 cells + 20 nM CPT, ATP luminescence, 48 h; Potency, µM (highest dose often 46.2 µM), inactives show at the top dose activity change, negative = growth inhibition, most hits filed as inhibitors; hit rate 12% among 420,000; AID 686979; also: nearly all actives have a fitted effect of over 55% in size
#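 Cell growth measured by CellTiter-Glo luminescence after a minimum 48 h, 37 C compound exposure with 20 nM CPT in Tdp1-knockout DT40 cells stably expressing hTDP1, seeded 400/well; qHTS titration format.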
# VP16 counter: counter-screen for ROR gamma inhibitors: Gal4-VP16 reporter; Drosophila S2 Gal4-VP16 UAS-luciferase, luminescence, 20 h; Potency, µM (series often up to 53.6 µM), inactives show top-dose activity, negative = inhibition, hits mostly inhibitors; hit rate 3.5% among 310,000;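 also: Gal4-VP16 expression switched on by copper sulfate through the metallothionein promoter; nearly all actives have a fitted effect of over 50% in size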
# TDP1 cell noCPT: qHTS for Inhibitors of human tyrosyl-DNA phosphodiesterase 1 (TDP1): qHTS in cells in absence of CPT. DT40 Tdp1-/- hTDP1 cells, no CPT, ATP luminescence, 48 h. Potency, µM (top dose mostly 46.2 µM), inactives show at the highest dose activity change, negative = growth inhibition, usual class: inhibitors. hit rate 15% among 420,000. AID 686978, 2013; also: nearly all actives have a fitted effect of over 55% in size
#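 A cellular qHTS used chicken DT40 cells lacking endogenous Tdp1 but carrying stably transfected human TDP1. Compounds were applied without camptothecin, and cell growth kinetics were judged by ATP-dependent luminescence after ≥48 hr.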
# The depositor's hits bear a star; ? = inconclusive; · = no result shown; [ ] = remark or other dose. This is a sample that favours compounds with a hit; in the whole collection about 19% have one here. Calls follow the shape of the dose curve; as a rule, active = well fitted curve in the direction sought with a large enough effect; inconclusive = small, poorly fitted or top-dose-only effect, or another doubt; inactive = no such curve, though single readings can be large; an effect the other way counts as inactive or inconclusive. % is scaled to controls: 0 for no effect and ±100 for the full control effect; potency is read from the fitted curve at half-maximal effect.
SMILES,TDP1 inh,RORgamma inh,TDP1 cell CPT,VP16 counter,TDP1 cell noCPT
O=C1CCN(Cc2ccccc2)C=C1c1ccc(C(F)(F)F)cc1,1%,·,?,·,?
COc1ccc2nc(N)sc2c1,9%,-5%,-5%,7%,-9%
Cc1ccc(NS(=O)(=O)c2ccc(OCC(=O)NCc3ccccn3)cc2)cc1,·,·,3.7µM*,·,4.6µM*
CCn1c(C)c(C(C)=O)c(N2CCN(c3ccccc3)CC2)nc1=S,-3%,-20%,-12%,22%,-9%
COc1ccc(C(=O)N2CCCC(C)(C(=O)NS(=O)(=O)C3CC3)C2)cc1 (configuration not stated),·,·,?,·,1.5µM*
O=C(c1ccc(Cl)cc1)N1CCN(CCc2ccncc2)CC1,1%,·,-12%,·,-22%
CCOC(=O)N1CCN(C(=S)NC(=O)/C=C/c2ccc(C)cc2)CC1,5%,5µM*,-17%,5.6µM*,0%
CC(C)S(=O)(=O)c1csc(C(=O)Nc2ccc(F)cc2)c1N,·,?,21µM*,-5%,?
CSc1cccc(-c2nnc(NC(=O)c3ccc4c(c3)OCCO4)o2)c1,14%,·,?,·,?
CC(Nc1nc(-c2ccccc2F)nc2ccccc12)c1ccccc1 (configuration not stated),·,26%,-22%,5%,?
COc1ccccc1C(=O)Nc1ccc2nc(SCC(=O)N(C)C)sc2c1,4%,5%,-29%,4%,?
CCOC(=O)c1nn(-c2ccc(F)cc2)c(=O)cc1OCC(=O)Nc1ccc(OCC)cc1,-3%,·,-8%,·,-24%
COc1ccc(C(=O)NC2CCCc3c2cnn3-c2cc(F)cc(F)c2)c(OC)n1 (configuration not stated),-5%,38%,-26%,6%,-17%
CCN(CC)S(=O)(=O)c1ccc(N2CCCC2)c(NC(=O)c2ccc(OC)cc2OC)c1,3%,-3%,18µM*,-14%,16µM*
C=C(C)C1CC=C(C)/C(=N/NC(=O)c2ccc(NC(=O)c3cccc(C)c3)cc2)C1 (configuration not stated),2%,19%,?,1%,18µM*
CCn1c(-c2ccccc2)c[nH]c1=S,1%,1.1µM*,-21%,8.9µM*,?
Cc1ccc(NS(=O)(=O)c2cc3c4c(cccc4c2)C(=O)NC3=O)cc1,-1%,-2%,?,-4%,9.2µM*
c1ccc2c(c1)OCC(c1nn3c(Cn4nnc5ccccc54)nnc3s1)O2 (configuration not stated),·,?,26µM*,6%[0.365 µM],?
COc1ccc(CN2CCNC(=O)C2CC(=O)N(C)Cc2nccs2)cc1OC (configuration not stated),0%,-25%,-4%,-6%,1%
CCOC(=O)c1nnn2c1nc(SCC(C)=O)c1ccccc12,0%,15%,1%,-14%,?
CC(=O)Nc1cccc(C(=O)/C=C/c2ccc[nH]2)c1,0%,38%,?,8%,?
COc1ccc(Oc2nc(-c3cccnc3)nc3ccccc23)cc1,·,-13%,?,-9%,?
COC(=O)c1sccc1S(=O)(=O)Nc1ccc(Cl)cc1,-1%,15%,-28%,0%,?
O=C(NCc1cccs1)C1Cc2c(-c3ccc(Cl)cc3)ccnc2O1 (configuration not stated),·,·,1.5µM*,·,1.8µM*
COC(=O)[C@H]1Cc2c([nH]c3ccccc23)CN1C(=O)COc1ccc2c(C)cc(=O)oc2c1,6%,16%,-29%[9.04 µM],-14%,?
SMILES,TDP1 inh,RORgamma inh,TDP1 cell CPT,VP16 counter,TDP1 cell noCPT
CCc1ccc(OCc2ccc(C(=O)NCc3ccccn3)o2)cc1,5%,?,-10%,-8%[0.365 µM],?
Cc1ccc(C2(CCNCc3ccc(N(C)C)cc3)CCOC(C(C)C)C2)cc1 (configuration not stated),5%,?,?,2%,-109%
COc1ccc(-c2csc(NC(=S)NC(=O)c3ccc4ccccc4c3)n2)cc1OC,·,2µM*,?,?,?
CC(C)C[C@H](NC(=O)c1nc[nH]c1C(=O)NC1CCNCC1)C(=O)OCc1ccccc1,0%,·,-8%,·,-7%
C=CCSC1=NC(=O)/C(=C/c2cccs2)S1,3%,?,?,26%,?
COc1ccccc1Cc1c(-c2ccc(C#N)cc2)nc2ccc(Br)cn12,·,·,21µM*,·,16µM*
N#CCCc1cccc(CCC#N)c1,·,1%,-6%,4%,7%
Cc1ccc(S(=O)(=O)N(C)c2nc3ccccc3[nH]c2=S)cc1,·,4.5µM*,?,-10%,?
CC(=O)Nc1ccc(S(=O)(=O)NC2CCSc3ccccc32)cc1 (configuration not stated),-2%,23%,?,-1%,?
O=C(COc1ccccc1)N1CCN(c2ccc([N+](=O)[O-])c(N3CCCCC3)c2)CC1,4%,13%,?,-7%,?
COc1ccc(-c2noc(N3CCC(C(=O)Nc4ccccc4F)CC3)n2)cc1,·,-10%,-16%,-28%,-4%
Cc1ccc2ccc3cc(C(=O)N4CCN(c5ccccc5F)CC4)nc3c2[nH]1,1%,·,?,·,16µM*
CC(=O)Oc1ccc2c(c1C(C)C)CCC1C(C)(C)CCC[C@@]21C (some centres not stated),6%[56.1 µM],-22%,-24%,0%,-2%
CC(C)=C1C2CCC1C(C(=O)Nc1sc(C)c(-c3ccc(C(C)C)cc3)c1C(N)=O)C2C(=O)O (configuration not stated),8%,11%,16µM*,?,16µM*
Cc1ccc(C)c(S(=O)(=O)c2nnn3c2nc(NC(C)C)c2sccc23)c1,5%,·,23µM*,·,?
CCCSc1ccc2nc(-c3ccccc3)cn2c1,3%,2.2µM*,18µM*,6.3µM*,16µM*
CSc1ncccc1C(=O)OCc1ccc(C#N)cc1,-5%,-18%,6%,-5%,-6%
O=C(Nc1ccc(N2CCCC2)c(Cl)c1)c1ccc2c(c1)OCCO2,·,·,?,·,21µM*
C/C(=N/NS(=O)(=O)c1ccc(C)cc1)c1c[nH]c2ccccc12,5%[56.1 µM],0%,-7%,-9%,15%
COc1ccc(NC(=O)c2c(NC(=O)COc3ccc(Cl)cc3)sc3c2CCCCC3)cc1,0%[12.3 µM],·,?,·,-43%

# Screening data as filed in PubChem BioAssay.
